Measurements taken from ChEMBL document CHEMBL3988442, “University of Dundee, Small-Polar-MMV Screening Library” (2021).
Screen size: about 69,000 compounds; about 1,000 (1.4%) showed an effect of 50% or more. This excerpt belongs to a sample that is enriched for strong results.

Tested on: Leishmania donovani
Test: Leishmania intramacrophage assay
Format: functional, organism-based
Set-up: scale not given: in the data most compounds retested in dose-response had high values

Structure (SMILES): Cc1ccc(CN2CC[C@H]3[C@H](CC(Cn4cccn4)N3C)C2)s1.O=C(O)C(F)(F)F.O=C(O)C(F)(F)F.O=C(O)C(F)(F)F (some centres not stated)
- Percent Effect (30.3 µM, […]): -11.42%

Structure (SMILES): CN1CC[C@H](N(C)Cc2ccccc2)C[C@H](O)C1
- Percent Effect (30.3 µM, […]): 20.46%

Structure (SMILES): CN1CC[C@H](N(Cc2ccccc2)CC2CC2)C[C@H](O)C1
- Percent Effect (30.3 µM, […]): 31.47%

Structure (SMILES): CN1CC[C@H](N(Cc2ccccc2)Cc2ccccc2)C[C@H](O)C1
- Percent Effect (30.3 µM, […]): 94.14%

Structure (SMILES): CC(C)Sc1ncccc1C(=O)NCc1ccc(O)cc1
- Percent Effect (30 µM): 14.96%

Structure (SMILES): CCN(C)S(=O)(=O)NCC(O)c1c(Cl)cccc1Cl (configuration not stated)
- Percent Effect (30.3 µM, […]): 41.58%

Structure (SMILES): CCCS(=O)(=O)NCC(O)c1c(Cl)cccc1Cl (configuration not stated)
- Percent Effect (30.3 µM, […]): 7.191%

Structure (SMILES): CCN(CC)S(=O)(=O)NCC(O)c1c(Cl)cccc1Cl (configuration not stated)
- Percent Effect (30.3 µM, […]): 62.85%

Structure (SMILES): CCCc1nc(CN2CCCC2Cn2cccn2)cs1 (configuration not stated)
- Percent Effect (30.3 µM, […]): 31.37%

Structure (SMILES): CCC(=O)N1CCC2(CC1)CC(CC(=O)N(C)C)c1ccc(F)cc12 (configuration not stated)
- Percent Effect (30.3 µM, […]): 35.94%

Structure (SMILES): CCN1CCC2(CC1)CC(CC(=O)N(C)C)c1ccc(F)cc12 (configuration not stated)
- Percent Effect (30.3 µM, […]): 64.47%

Structure (SMILES): CN(C)C(=O)CC1CC2(CCN(CC3CC3)CC2)c2cc(F)ccc21.O=C(O)C(F)(F)F (configuration not stated)
- Percent Effect (30 µM, 30.03 µM): 16.14%

Structure (SMILES): CC(=O)Nc1ccc(CNCC(O)c2ccccc2)cc1 (configuration not stated)
- Percent Effect (30.3 µM, […]): -2.839%

Structure (SMILES): CCOc1ccc(CNCC(O)c2ccccc2)cc1Cl.Cl (configuration not stated)
- Percent Effect (30.3 µM, […]): 14.87%

Structure (SMILES): CCc1ccc(CNC(=O)NC2CCCc3c2cnn3CCO)s1 (configuration not stated)
- Percent Effect (30.3 µM, […]): 21.53%

Structure (SMILES): O=C(Cc1ccccn1)N1CCCC(c2nccn2CC2CCC2)C1 (configuration not stated)
- Percent Effect (30.3 µM, […]): -1.281%

Structure (SMILES): CCOc1ccccc1OC1CCN(Cc2ccn(C)c(=O)c2)CC1
- Percent Effect (30 µM): 5.552%

Structure (SMILES): CCCS(=O)(=O)N1CCC(NC(=O)c2cc3ccccc3s2)CC1
- Percent Effect (30.3 µM, […]): 22.53%

Structure (SMILES): CC(C)CN1CCC2(C=C(C(=O)N(C)C)c3ccccc32)CC1.O=C(O)C(F)(F)F
- Percent Effect (30.3 µM, […]): 41.74%

Structure (SMILES): CCN1CCC2(C=C(C(=O)N(C)C)c3ccccc32)CC1.O=C(O)C(F)(F)F
- Percent Effect (30.3 µM, […]): 51.51%

Structure (SMILES): CC(C)N1CCC2(C=C(C(=O)N(C)C)c3ccccc32)CC1.O=C(O)C(F)(F)F
- Percent Effect (30.3 µM, […]): -11.73%

Structure (SMILES): CCC(=O)N1CCC2(C=C(C(=O)N(C)C)c3ccccc32)CC1
- Percent Effect (30.3 µM, […]): 92.12%

Structure (SMILES): CN1CCC2(C=C(C(=O)N(C)C)c3ccccc32)CC1
- Percent Effect (30.3 µM, […]): 38.98%

Structure (SMILES): CCC(=O)N1CCC2(C=C(C(=O)N3CCCC3)c3ccccc32)CC1
- Percent Effect (30.3 µM, […]): 11.1%

Structure (SMILES): CC(C)Cc1cc(CNc2nc(-c3cccnc3)nc3c2CNC3)no1
- Percent Effect (30.3 µM, […]): 9.598%

Structure (SMILES): O=C(c1cccnc1)N1CCN(CC2CC2)c2ncccc2C1
- Percent Effect (30.3 µM, […]): 14.27%

Structure (SMILES): O=C(c1ccoc1)N1CC[C@@H]2O[C@@H](COCc3ccccn3)CC[C@@H]21
- Percent Effect (30.3 µM, […]): -30.2%

Structure (SMILES): O=C(N1CCOCC1)N1CC[C@H]2[C@@H]1CCC(=O)N2c1ccccc1
- Percent Effect (30.3 µM, […]): 31.55%

Structure (SMILES): CN[C@@H](CO)C(=O)NCc1cc2n(n1)CCCN(C1CCCCC1)C2
- Percent Effect (30.3 µM, […]): 3.405%

Structure (SMILES): O=C(CCn1ccc2cc(Br)ccc21)NC[C@@H]1CCCN2CCCC[C@H]12
- Percent Effect (30.3 µM, […]): 94.12%

Structure (SMILES): COc1ccc(F)cc1-c1ccccc1CC1(C(=O)O)CCOCC1
- Percent Effect (30.3 µM, […]): -18.67%

Structure (SMILES): Cc1nnc([C@@]23CCO[C@@H]2CCN(S(C)(=O)=O)C3)o1
- Percent Effect (30.3 µM, […]): -7.004%

Structure (SMILES): CCOCC1CN(C(=O)Cc2ccsc2)Cc2ccnn2C1.O=C(O)C(F)(F)F (configuration not stated)
- Percent Effect (30.3 µM, […]): 51.92%

Structure (SMILES): COc1ccc2c(ccn2CC(=O)NC[C@@H]2CCCN3CCCC[C@H]23)c1
- Percent Effect (30.3 µM, […]): 29.51%

Structure (SMILES): N#Cc1c(Cl)nsc1NCC1(c2ccccc2)CCC1
- Percent Effect (30.3 µM, […]): 91.2%

Structure (SMILES): CCC(C)Oc1ccc(CNCCNC(C)=O)cc1Cl (configuration not stated)
- Percent Effect (30.3 µM, […]): 40.54%

Structure (SMILES): Cc1cnccc1CNCc1ccc(OC23CCCN(CC2)C3)cc1 (configuration not stated)
- Percent Effect (30.3 µM, […]): 13.67%

Structure (SMILES): Cc1cnc(C)c(N2CCCC(CO)(Cc3cccc(Cl)c3)C2)n1 (configuration not stated)
- Percent Effect (30.3 µM, […]): -33.57%

Structure (SMILES): Cc1nc(CN2CCCC(NCCOc3ccccc3)C2)no1 (configuration not stated)
- Percent Effect (30 µM, 30.03 µM): 33.1%

Structure (SMILES): O=S(=O)(c1ccccc1)N1CCC2(CCCN2Cc2cccc(F)c2)C1 (configuration not stated)
- Percent Effect (30.3 µM, […]): 61.17%

Structure (SMILES): COCCCNC(=O)Cc1nc(-c2ccncc2)n[nH]1
- Percent Effect (30.3 µM, […]): -25.69%

Structure (SMILES): Cc1noc(C)c1CN1CCOCC12CCN(c1cnccn1)CC2.O=C(O)C(F)(F)F
- Percent Effect (30.3 µM, […]): 60.72%

Structure (SMILES): Cc1cc(C)n(CC2CCCN2CC(=O)N(C)Cc2ccc(C)o2)n1 (configuration not stated)
- Percent Effect (30.3 µM, […]): 94.04%

Structure (SMILES): Cc1[nH]c2ccc(Cl)cc2c1CCNc1ncnc2c1CCNC2
- Percent Effect (30.3 µM, […]): 54.3%

Structure (SMILES): O=C(O)C(F)(F)F.O=S(=O)(c1ccccc1)N1CCC2(CCCN2Cc2cccc(Cl)c2)C1 (configuration not stated)
- Percent Effect (30.3 µM, […]): 27.63%

Structure (SMILES): Cc1nc(S(=O)(=O)CCn2cccn2)n(C2CCCCC2)c1C
- Percent Effect (30.3 µM, […]): 21.76%

Structure (SMILES): CSc1cccc(NC(=O)CCC(=O)Nc2nccs2)c1
- Percent Effect (30.3 µM, […]): 36.02%

Structure (SMILES): CCN1CCN(S(=O)(=O)c2cc(Cl)c(Cl)cc2C)CC1
- Percent Effect (30 µM, 30.03 µM): 23.98%

Structure (SMILES): COc1cccc(OC)c1C(=O)N1C[C@@H](CN(C)C)[C@@H](CO)C1
- Percent Effect (30.3 µM, […]): -22.82%

Structure (SMILES): Cc1nc(CN2CCCC2c2[nH]ncc2C(=O)N(C)C)cs1 (configuration not stated)
- Percent Effect (30.3 µM, […]): 17.56%

Structure (SMILES): Cc1ccoc1C(=O)NCCS(=O)(=O)N1CCSCC1
- Percent Effect (30.3 µM, […]): 62.05%

Structure (SMILES): CC(=O)Nc1ccc(C(=O)N(C)Cc2cccc(F)c2)s1
- Percent Effect (30.3 µM, […]): -28.94%

Structure (SMILES): CCc1c(C)sc2c1c(N)nc(=O)n2CCN(C)C
- Percent Effect (30.3 µM, […]): -18.16%

Structure (SMILES): O=C(NC1CC1)C1CCc2nnc(-c3cccc(C(F)(F)F)c3)n21 (configuration not stated)
- Percent Effect (30.3 µM, […]): 10.31%

Structure (SMILES): C[C@@H]1CN(Cc2cccc(F)c2)C[C@]12CCN(Cc1cccnc1)C2=O.O=C(O)C(F)(F)F.O=C(O)C(F)(F)F
- Percent Effect (30.3 µM, […]): -0.6911%

Structure (SMILES): CC(Nc1ncnc2c1CCNCC2)c1nc2c(s1)CCCC2 (configuration not stated)
- Percent Effect (30.3 µM, […]): 11.97%

Structure (SMILES): CN1CCOC(CNCC(=O)NCCC2=CCCCC2)C1 (configuration not stated)
- Percent Effect (30.3 µM, […]): 0.5751%

Structure (SMILES): CSCC(C)(O)CNS(=O)(=O)c1cccc(Cl)c1 (configuration not stated)
- Percent Effect (30.3 µM, […]): 18.54%

Structure (SMILES): CNC(=O)c1ccnc(N2CCCC(COc3cccc(C)c3)C2)c1 (configuration not stated)
- Percent Effect (30.3 µM, […]): 30.74%

Structure (SMILES): Cc1cccc(CN2CCc3ncnc(N4CCOCC4)c3CC2)n1.O=C(O)C(F)(F)F
- Percent Effect (30 µM, 30.03 µM): -4.013%

Structure (SMILES): FC1(F)CCN(Cc2cccnc2)CC12CCN(c1ccccn1)C2.O=C(O)C(F)(F)F.O=C(O)C(F)(F)F.O=C(O)C(F)(F)F (configuration not stated)
- Percent Effect (30 µM, 30.03 µM): 38.27%

Structure (SMILES): CS(=O)(=O)N1CCC[C@]2(C[C@@H](Oc3ncccc3F)CO2)C1.O=C(O)C(F)(F)F
- Percent Effect (30 µM, 30.03 µM): 22.25%
